The campaign covered roughly 350,000 compounds. About 31,000 (8.9%) were called active. Entries that show only a call come without a potency. Not shown: some 15% with an inconclusive outcome. The sample holds actives, similar compounds and a random draw of the others, so the mix is not that of the screen. Values without a mark were called inactive. Calls come from the whole dose curve; as a rule, active = well fitted inhibition curve with a large enough effect; inconclusive = small, poorly fitted or top-dose-only effect; inactive = no such curve, though single readings can be large or run the other way.
Each compound was assayed against Histone-lysine N-methyltransferase EHMT2 (Homo sapiens) (UniProt Q96KQ7) (assay: qHTS Assay for Inhibitors of Histone Lysine Methyltransferase G9a). Conditions: G9a H3K9 monomethylation, AlphaScreen, 2 h; series mostly up to 59 µM.
Sequence of Histone-lysine N-methyltransferase EHMT2 (Homo sapiens) (Q96KQ7 913-1193 limits assumed): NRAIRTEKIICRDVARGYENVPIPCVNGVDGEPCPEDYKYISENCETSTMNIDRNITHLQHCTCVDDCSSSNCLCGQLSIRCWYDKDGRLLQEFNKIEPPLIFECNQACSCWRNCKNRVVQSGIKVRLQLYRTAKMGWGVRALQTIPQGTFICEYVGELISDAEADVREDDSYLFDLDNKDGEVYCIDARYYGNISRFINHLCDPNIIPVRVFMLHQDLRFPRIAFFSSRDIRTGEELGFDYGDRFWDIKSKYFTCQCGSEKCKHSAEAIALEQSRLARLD
Method in brief: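 Step 1: enzyme (final 20 nM) with compound, 15 min RT. Step 2: substrate peptide 500 nM and SAM 20 uM, 2 h RT. Step 3: anti-H3K9me1 antibody and AlphaScreen beads, 10 min, then plate read.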
Note: nearly all actives have a fitted effect of over 75% in size.
Potency is the fitted concentration of half-maximal effect.

Row | SMILES | Potency | activity, negative = inhibition
1 | C=CCn1c(SCC(=O)NCCCO)nc2sc3c(c2c1=O)CCC3 | inactive | –
2 | CCCNC(=O)c1onc(CSc2ccc(F)cc2)c1C(=O)NC(C)C | – | 20% [at 2.33 µM]
3 | Cc1ccc(C(=O)c2ccc(N3CCN(C)CC3)c([N+](=O)[O-])c2)cc1 | inactive | –
4 | COc1cccc(CNCCSc2nnnn2C)c1OCc1ccccc1Cl | inactive | –
5 | Cc1ccc2[nH]c(=O)c(-c3nc4c(C)cccn4c3NCc3ccco3)cc2c1 | inactive | –
6 | Cc1ccc(-c2cc(=O)c3ccc(Cl)cc3[nH]2)cc1 | inactive | –
7 | COc1ccc(NC(=O)CSc2nc3ncccc3[nH]2)c(OC)c1 | inactive | –
8 | CCOCCCN1C(=O)C2C(C(=O)Nc3ccc(OCC)cc3)C3C=CC2(O3)C1C(=O)NC1CCCCC1 (configuration not stated) | inactive | –
9 | O=C(N/N=C\C1CC=CCC1)c1ccc(Br)o1 (configuration not stated) | inactive | –
10 | COc1cc(OC)c(C(=O)OCC(=O)N2CC(=O)Nc3ccccc32)cc1OC | inactive | –
11 | C[n+]1cc(-c2ccccc2)oc1-c1ccccc1 | 50.1 µM (active) | –
12 | Cc1ccccc1CNC(=O)c1ccc(NC(=O)N2CCCCc3ccccc32)cc1 | inactive | –
13 | Fc1ccc(-n2ncc3c(Nc4ccc(Oc5ccccc5)cc4)ncnc32)cc1 | inactive | –
14 | Cc1cccc(C(=O)NCC(=O)OCC(=O)N(C)CC(=O)Nc2ccccc2Cl)c1 | inactive | –
15 | Cc1cccc(C(=O)NC(=S)N(C)C2CCCCC2)c1 | inactive | –
16 | NS(=O)(=O)c1ccc(NC(=S)NNC(=O)c2cccs2)cc1 | 8.91 µM (active) | –
17 | COc1ccc2c(c1)cc1n2CCN=C1NN | 39.8 µM (active) | –
18 | Cc1cccc(Cc2c(C)nc3nc(SCc4ccccc4Cl)nn3c2C)c1 | inactive | –
19 | CCOC(=O)c1cc(C(=O)Nc2ccc(S(=O)(=O)Nc3ccc(OC)cc3)cc2)nn1C | inactive | –
20 | Cc1nc(SCC(=O)N2CCN(c3ccccc3)CC2)[nH]c(=O)c1C | inactive | –
21 | CCc1nc2cccnc2n1-c1ccc(CC(=O)Nc2c(C)cccc2C)cc1 | inactive | –
22 | COc1ccc(C(=O)Nc2c(Cl)cc(Cl)cc2C(=O)N2CCC(C)CC2)cc1 | inactive | –
23 | CCCc1ccc(OCC(O)CN2CCN(C(=O)OCC)CC2)cc1 (configuration not stated) | inactive | –
24 | C/C(=N/NC(=O)C1COc2ccccc2O1)c1ccco1 (configuration not stated) | inactive | –
25 | CCOc1ccc(CCNC(=O)c2cc3c(=O)n(C)c4ccccc4c3n2C)cc1 | inactive | –

Row | SMILES | Potency | activity, negative = inhibition
26 | CC(C)(C)c1ccc(C(=O)N2CCC(c3nc(-c4ccc(S(=O)(=O)N5CCCC5)cc4)no3)CC2)cc1 | inactive | –
27 | O=C(/C=C/c1ccccc1)N/C(=C/c1ccccc1)C(=O)Nc1ccccc1O | inactive | –
28 | Cc1ccc2nc(SCC(=O)NC3CCCC3)[nH]c2c1 | inactive | –
29 | O=C(Cc1cccs1)Nc1nnc(SCc2ccc(F)cc2)s1 | – | 17.6% [at 102 µM]
30 | Cc1ccc(NC(=O)c2cccc(S(=O)(=O)N3CCCc4ccccc43)c2)nc1 | inactive | –
31 | Cc1cccc(NC(=S)N2CCC(c3nc4ccccc4s3)CC2)c1 | – | 30.9% [at 0.501 µM]
32 | Cc1nc2ccccc2c(=O)n1-c1ccc(F)c(NC(=O)c2cccs2)c1 | inactive | –
33 | CCOC(=O)c1cc2c(=O)n3ccccc3nc2n(CCCOC)c1=NC(=O)C(C)(C)Oc1ccc(Cl)cc1 | inactive | –
34 | N#CC1=C(N)Oc2[nH]c(=S)[nH]c(=O)c2C12C(=O)Nc1ccccc12 (configuration not stated) | 35.5 µM (active) | –
35 | COc1ccc(N(Cc2ccc(N(C)C)cc2)C(=O)c2ccc(S(C)(=O)=O)cc2)cc1 | 12.6 µM (active) | –
36 | O=C(/C=C/c1cccc(C(F)(F)F)c1)N1CCN(c2ccccn2)CC1 | inactive | –
37 | Cc1nnc(SCC(=O)Nc2cccc(N)c2)n1-c1ccccc1 | – | 10.8% [at 102 µM]
38 | Cc1cccc(N2CCN(C(=O)c3cccc(S(=O)(=O)N4CCc5ccccc5C4)c3)CC2C)c1 (configuration not stated) | – | 1.73% [at 102 µM]
39 | CC(=O)OC(COc1ccc(F)cc1)Cn1cnc2ccccc21 (configuration not stated) | inactive | –
40 | O=C(COC(=O)c1cc(S(=O)(=O)N2CCOCC2)ccc1Cl)NCCc1ccccc1 | – | -2.95% [at 12.7 µM]
41 | COc1cc(OC)nc(N/N=C(\c2ccccc2)c2ccncc2)n1 | 12.6 µM (active) | –
42 | CCOC(=O)c1sc(NC(=O)CSc2nnc(-c3ccco3)o2)c(C(=O)OCC)c1C | inactive | –
43 | COc1ccc(C2=NN(C(=O)CSc3nc(=O)n4ccc(C)cc4n3)C(c3ccc(C)cc3)C2)cc1 (configuration not stated) | – | 4.89% [at 2.33 µM]
44 | COC(=O)[C@@H](NC(=O)Nc1cc(Cl)ccc1C)C(C)C | inactive | –
45 | C=CCOC(=O)C1=C(C)NC(SCC(=O)OCC)=C(C#N)C1c1ccc(C)cc1 (configuration not stated) | inactive | –
46 | NS(=O)(=O)c1ccc(CCNC(=O)CN2C(=O)c3ccccc3S2(=O)=O)cc1 | inactive | –
47 | CCN(C(=O)c1cc([N+](=O)[O-])ccc1NCc1cccnc1)c1ccccc1 | – | 19% [at 102 µM]
48 | CC[n+]1cc(C)ccc1/C=C/c1ccc(N(C)C)cc1 | 6.31 µM (active) | –
49 | Cc1cc2c(cc3c(SCc4nc(-c5ccccc5)oc4C)nnc(C)n32)o1 | inactive | –
50 | Cc1ccc(Nc2c(-c3ccc(N(C)C)cc3)nc3nc[nH]n23)cc1 | 2.51 µM (active) | –

Row | SMILES | Potency | activity, negative = inhibition
51 | COc1ccc(Br)cc1CNC(=O)c1cc(=O)[nH]c2ccc(S(=O)(=O)N3CCCC3)cc12 | inactive | –
52 | COCCN1C(=O)C(=O)/C(=C(/O)c2ccc(S(=O)(=O)N3CCOCC3)cc2)C1c1ccc(O)c(OC)c1 (configuration not stated) | inactive | –
53 | C=CCn1c(=O)c(C(=O)NCc2ccc3c(c2)OCO3)c(O)c2ccccc21 | inactive | –
54 | CC(C)(C)N(Cc1ccccc1)C(=O)COC(=O)CCc1c[nH]c2ccccc12 | 14.1 µM (active) | –
55 | Cc1cccc(NC(=O)c2cc3c(C)nn(-c4ccccc4)c3s2)c1 | inactive | –
56 | CC(=O)c1ccc(NC(=O)CSc2nnc(NC(=O)Nc3ccccc3)s2)cc1 | inactive | –
57 | CC(C)C[C@H](NC(=O)C1CC(=O)N(c2ccc3c(c2)OCCO3)C1)C(=O)NC1CCCC1 (some centres not stated) | inactive | –
58 | Cc1c(O)c(C)c2c(c1O)C(=O)C[C@@H](c1ccccc1)O2 | – | 17.8% [at 2.33 µM]
59 | OC(CNCCc1ccc(Cl)cc1Cl)COc1ccccc1 (configuration not stated) | 25.1 µM (active) | –
60 | Cc1cc(C)c(NC(=O)CN2CCCCCC2)c(C)c1 | – | 41.6% [at 0.501 µM]
61 | CC(CN1CCC(n2nccc2NC(=O)C2CCCC2)CC1)c1ccccc1 (configuration not stated) | inactive | –
62 | COc1cccc(-n2c(N)cc(=O)nc2SCC(=O)Nc2cc(C)on2)c1 | inactive | –
63 | O=C(Nc1cccc(Br)c1)c1ccc2snnc2c1 | inactive | –
64 | Nc1c(C(=O)O)cnn1-c1ccccc1 | inactive | –
65 | CCCc1ccc(OCC(=O)NNC(=S)NC(=O)c2ccco2)cc1 | 2.24 µM (active) | –
66 | O=C(CN1CCN(S(=O)(=O)c2ccc(F)cc2)CC1)NC1CC1 | – | 6.21% [at 102 µM]
67 | CCOC(=O)C1CCCCN1Cc1ccc(OC)c(OC)c1OC (configuration not stated) | 12.6 µM (active) | –
68 | Cc1n[nH]c(=O)c2c(NC(=O)CSc3ccccc3F)oc(C)c12 | 31.6 µM (active) | –
69 | COC(=O)c1ccc(OCC(=O)NC(C)(C)C)cc1 | inactive | –
70 | CCc1ccc(C(=O)NN=C2CCCCCC2)s1 | – | 1.85% [at 102 µM]
71 | CCN(CC(=O)Nc1c(F)cccc1F)C(=O)c1ccc(-c2ccccc2)cc1 | inactive | –
72 | O=C1C=C(c2cccc(Cl)c2O)C[C@@H](c2ccc(F)cc2)C1 | – | 4.95% [at 0.501 µM]
73 | NS(=O)(=O)c1ccc2nc(NC(=O)C3=COCCO3)sc2c1 | inactive | –
74 | CNC(=S)N1CCN(c2ccccn2)CC1 | inactive | –
75 | CC(=O)c1ccc(S(=O)(=O)NC2CC(=O)N(c3ccc4c(c3)OCCO4)C2)cc1 (configuration not stated) | inactive | –

Row | SMILES | Potency | activity, negative = inhibition
76 | CCOC(=O)c1c(S(=O)(=O)N2CCCC(C(=O)NCc3cccc(C)c3)C2)c(C)n(C)c1C (configuration not stated) | inactive | –
77 | CCN1CCN(CCCNC(=O)c2cnn(-c3ccc(C)cc3C)c2C2CCN(C(=O)OC(C)(C)C)CC2)CC1 | inactive | –
78 | COc1ccc(OCCn2ccnc2C)cc1 | 8.91 µM (active) | –
79 | CCCCNC(=O)CSc1nc2cc3c(cc2c(=O)n1CCCCCC(=O)NCc1ccc2c(c1)OCO2)OCO3 | inactive | –
80 | COc1ccc(-c2nc(SCC(=O)N3CCCC3)n[nH]2)cc1 | inactive | –
81 | O=C(CSc1nc2nccnc2c(=O)n1CCc1c[nH]c2ccccc12)Nc1ccccc1F | inactive | –
82 | c1ccc(-n2nnnc2N2CCOCC2)cc1 | inactive | –
83 | CN(CCNC(=O)c1cc2c(-c3ccccc3F)nn(C)c2s1)C1CCCCC1 | inactive | –
84 | CCCCOc1ccc(C(C)(O)CCN2CCOCC2)cc1 (configuration not stated) | inactive | –
85 | COc1cc2c(cc1OC)C(C(=O)Nc1cc(C)c(OC)c(C)c1)CC(=O)N2 (configuration not stated) | – | 17.9% [at 102 µM]
86 | Cc1cccc(NC(=O)Cn2c(C(F)(F)F)nc3ccccc32)c1C | inactive | –
87 | COc1ccc(S(=O)(=O)NCCSc2nnnn2-c2ccccc2)cc1 | inactive | –
88 | COc1ccc2c(c1)[C@H]1[C@H](CO2)[C@H](c2ccccc2)[C@]2(C)C(=O)Nc3cc(F)c(F)cc3C(=O)N12 | – | 5.78% [at 2.33 µM]
89 | CCc1nnc(NS(=O)(=O)c2ccc(NS(=O)(=O)c3ccccc3)cc2)s1 | – | 2.62% [at 12.7 µM]
90 | COc1ccc(C2C3=C(CCCC3=O)N(CC(=O)O)C3=C2C(=O)CCC3)cc1 | inactive | –
91 | CCn1c(COc2cccc(OC)c2)nnc1SCC(=O)N1CCOCC1 | – | 8.24% [at 102 µM]
92 | O=C(Nc1ccc(N2CCCCC2)cc1)c1cc(S(=O)(=O)N2CCOCC2)ccc1F | 17.8 µM (active) | –
93 | Cc1ccc(-c2nc3ccccn3c2Nc2c(C)cccc2C)o1 | 12.6 µM (active) | –
94 | Cc1cccc[n+]1CC(=O)c1ccccc1 | inactive | –
95 | COCCCNCC(=O)Nc1sc(C)c(C)c1C(=O)OC | 1 µM (active) | –
96 | CSc1nc(-c2ccc(F)cc2)nc2c1Cc1c(CO)cnc(C)c1O2 | inactive | –
97 | CCCn1c(C2CCCN2c2nc(-c3ccc(C)cc3)cs2)nc2cc(Cl)c(N3CCCCC3)cc21 (configuration not stated) | inactive | –
